The results in this text go back to PubChem BioAssay (Tox21).

Assay [1] in a line: qHTS assay to identify small molecule agonists of the RXR signaling pathway - cell viability counter screen (AID 1159529). Note: nearly all actives have a fitted effect of over 50% in size. An outline of the steps:
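Counter screen: CellTiter-Glo luminescence. Cells: RXR-alpha-UAS-bla HEK 293T. Medium: 2% charcoal-stripped FBS. Treatment: 16 h, 37 C. Reagent incubation: 30 min, RT.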
Background: Quantitative high-throughput screening tests each substance at several concentrations.

Assay [2] is described as follows: qHTS assay to identify small molecule antagonists of the retinoid acid receptor (RAR) signaling pathway - cell viability counter screen (AID 1159551). Note: nearly all actives have a fitted effect of over 35% in size. The essentials: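 Following overnight attachment, C3RL4 reporter cells received DMSO-dissolved compounds and then retinol (1 uM final). Six hours later at 37 C, ATP content was measured by CellTiter-Glo luminescence.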

Assay [3] is described as follows: qHTS assay to identify small molecule antagonists of the retinoic acid receptor (RAR) signaling pathway (AID 1159552; note: nearly all actives have a fitted effect of over 50% in size). An outline of the steps: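 Antagonism of retinol-induced RARE reporter activity was measured in C3RL4 cells. Exposure to compounds and 1 uM final retinol lasted 6 hr at 37 C, with luminescence as endpoint.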
Assay [4] can be described thus: qHTS assay to identify small molecule agonists of the retinoic acid receptor (RAR) signaling pathway (AID 1159553). As to conditions: C3RL4 RARE luciferase reporter, agonist, 6 h; activation: at 73.3 µM (top of the series) unless noted. The essentials: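 Cell line C3RL4, RARE luciferase reporter. Treatment: compounds in DMSO, 6 hr, 37 C, 5% CO2, after overnight plating. Detection: luminescence, 30 min RT after reagent.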

Assay [5] can be described thus: qHTS assay to identify small molecule antagonists of the estrogen related receptor (ERR) signaling pathway from Tox21 library - cell viability counter screen (AID 1224834). Note: nearly all actives have a fitted effect of over 30% in size. An outline of the steps:
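Viability readout (CellTiter-Fluor fluorescence, 30 min at 37 C) multiplexed with the ERR assay; cells treated 17.5 h at 37 C with compounds delivered in DMSO.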

Assay [6] in a line: qHTS assay to identify small molecule agonists of the constitutive androstane receptor (CAR) signaling pathway - cell viability counter screen (AID 1224836). Note: nearly all actives have a fitted effect of over 45% in size. An outline of the steps:
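Double-stable HepG2 hepatoma cells (hCAR plus CYP2B6-2.2kb) are treated for 23 h at 37 C with test compounds in 15-point concentration series. PK11195 at 0.75 uM final is co-added. Cell viability is quantified by CellTiter-Fluor.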

A short description of assay [7]: qHTS assay to identify small molecule antagonists of the constitutive androstane receptor (CAR) signaling pathway - cell viability counter screen (AID 1224837). Note: nearly all actives have a fitted effect of over 45% in size. An outline of the steps:
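Fluorescence from CellTiter-Fluor served as the viability signal. Human hepatoma HepG2 cells stably bearing hCAR and CYP2B6-2.2kb received compound plus CITCO (50 nM final) for 23 hr.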

Assay [8] addresses Nuclear receptor subfamily 1 group I member 3 (Homo sapiens) (UniProt Q14994). Kind of assay: qHTS assay to identify small molecule antagonists of the constitutive androstane receptor (CAR) signaling pathway (AID 1224838).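 Note: HepG2 cells stably expressing hCAR with CYP2B6 luciferase reporter stimulated by CITCO; nearly all actives have a fitted effect of over 40% in size.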 The essentials: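 Quantitative HTS in double-stable HepG2-CYP2B6-hCAR cells. After 4 h plating, cells get compound (15 concentrations) and CITCO at 50 nM final, incubate 24 h at 37 C, then ONE-Glo luminescence is read.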

Assay [9] shares this target. In words: qHTS assay to identify small molecule agonists of the constitutive androstane receptor (CAR) signaling pathway (AID 1224839).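 For activation: HepG2 cells stably carrying human CAR and a CYP2B6 luciferase reporter.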 Note: nearly all actives have a fitted effect of over 15% in size. An outline of the steps: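 Readout: firefly luciferase luminescence via ONE-Glo. System: HepG2 double-stable for hCAR and CYP2B6-2.2kb. Conditions: 15-point compound titration, PK11195 at 0.75 uM final, 24 h incubation.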
A short description of assay [10]: qHTS assay to identify small molecule antagonists of the estrogen related receptor signaling pathway with the pleiotropic PPARgamma coactivator (PGC) from Tox21 10K library - cell viability counter screen (AID 1224840; active = well fitted cell-killing curve with a large enough effect in the repeat runs, not every such curve was filed as active; note: nearly all actives have a fitted effect of over 40% in size). The essentials:
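Compounds in DMSO, alongside positive and negative controls, were pinned onto PGC/ERR cells (2,000 per well). Exposure lasted 17.5 hours at 37 C, followed by a 30-minute CellTiter-Fluor incubation and fluorescence reading.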

Assay [11] is described as follows: qHTS assay to identify small molecule antagonists of the estrogen related receptor signaling pathway with the pleiotropic PPARgamma coactivator (PGC) from Tox21 10K library (AID 1224841; call rule not given here; note: actives are mostly falling curves and most rising ones were filed inactive; nearly all actives have a fitted effect of over 50% in size). The essentials:
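Compound exposure ran 18 hours at 37 C in PGC/ERR cells (2,000/well) that had first rested 6 hours in a 37 C/5% CO2 incubator. Luciferase activity was then detected with One-Glo after a 30-minute room-temperature step.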

A short description of assay [12]: qHTS assay to identify small molecule agonists of the estrogen related receptor signaling pathway with the pleiotropic PPARgamma coactivator (PGC) from Tox21 10K library (AID 1224842). Note: nearly all actives have a fitted effect of over 15% in size. The essentials: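 Luminescence from One-Glo (30 min, room temperature) measured after PGC/ERR cells had 18 h at 37 C with pinned compound (23 nL in DMSO). Cells had been seeded at 2,000 per well and pre-incubated 6 h.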

The target of assay [13] is Thyrotropin receptor (Homo sapiens) (UniProt P16473). Kind of assay: qHTS assay to identify small molecule agonists of the thyroid stimulating hormone receptor (TSHR) signaling pathway (AID 1224843; calls by dose curve; note: nearly all actives have a fitted effect of over 45% in size). The essentials: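 Screening of the Tox21 10K collection used HEK293 cells engineered with TSHR at 800 cells per well. After a 30-min room-temperature compound exposure, HTRF cAMP reagents were added and fluorescence recorded 1 h later.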
Chain of Thyrotropin receptor (Homo sapiens) (P16473 whole entry, looked up): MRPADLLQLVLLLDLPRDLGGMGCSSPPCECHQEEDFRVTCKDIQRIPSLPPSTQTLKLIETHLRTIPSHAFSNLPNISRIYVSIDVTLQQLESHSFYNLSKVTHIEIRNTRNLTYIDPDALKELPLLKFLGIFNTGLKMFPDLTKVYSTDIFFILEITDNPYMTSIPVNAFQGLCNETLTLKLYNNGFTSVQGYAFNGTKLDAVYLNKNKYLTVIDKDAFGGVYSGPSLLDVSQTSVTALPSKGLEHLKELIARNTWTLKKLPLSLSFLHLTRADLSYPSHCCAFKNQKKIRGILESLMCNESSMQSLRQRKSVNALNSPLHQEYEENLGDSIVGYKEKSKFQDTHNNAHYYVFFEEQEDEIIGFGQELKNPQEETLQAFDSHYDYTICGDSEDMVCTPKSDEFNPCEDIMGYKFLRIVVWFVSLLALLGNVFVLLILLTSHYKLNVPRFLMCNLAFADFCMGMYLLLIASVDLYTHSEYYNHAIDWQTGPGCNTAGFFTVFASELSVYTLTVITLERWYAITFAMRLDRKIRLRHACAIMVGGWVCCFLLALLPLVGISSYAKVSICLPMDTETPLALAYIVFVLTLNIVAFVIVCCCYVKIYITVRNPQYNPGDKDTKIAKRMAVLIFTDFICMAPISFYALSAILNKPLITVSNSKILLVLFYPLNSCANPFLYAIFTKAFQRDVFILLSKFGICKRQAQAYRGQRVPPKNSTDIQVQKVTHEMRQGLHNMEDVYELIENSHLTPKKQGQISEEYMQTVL

The target of assay [14] is Luciferin 4-monooxygenase (Photinus pyralis) (UniProt P08659). Kind of assay: qHTS assay to identify small molecule inhibitors of firefly luciferase (AID 1224835). Note: nearly all actives have a fitted effect of over 25% in size. An outline of the steps:
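Inhibition of purified Photinus luciferase is measured by luminescence. Substrate levels (D-luciferin, ATP) sit at their KM values. Each compound is tested in a concentration series.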

“And” between values parts separate entries of the source, which are not always exact repeats. Equal values may be shown once. Inconclusive results are not listed. The source holds several records for some structures; these can differ, active in one and inactive in another. The source made the active and inactive calls. Unless noted, calls come from the whole dose curve; as a rule, active = well fitted curve in the direction sought with a large enough effect in the repeat runs; inconclusive = weak or mixed curves; inactive = no such curve, though single readings can be large; an effect the other way counts as inactive or inconclusive.
Potency is the fitted concentration of half-maximal effect.

Chain of Luciferin 4-monooxygenase (Photinus pyralis) (P08659 whole entry, looked up): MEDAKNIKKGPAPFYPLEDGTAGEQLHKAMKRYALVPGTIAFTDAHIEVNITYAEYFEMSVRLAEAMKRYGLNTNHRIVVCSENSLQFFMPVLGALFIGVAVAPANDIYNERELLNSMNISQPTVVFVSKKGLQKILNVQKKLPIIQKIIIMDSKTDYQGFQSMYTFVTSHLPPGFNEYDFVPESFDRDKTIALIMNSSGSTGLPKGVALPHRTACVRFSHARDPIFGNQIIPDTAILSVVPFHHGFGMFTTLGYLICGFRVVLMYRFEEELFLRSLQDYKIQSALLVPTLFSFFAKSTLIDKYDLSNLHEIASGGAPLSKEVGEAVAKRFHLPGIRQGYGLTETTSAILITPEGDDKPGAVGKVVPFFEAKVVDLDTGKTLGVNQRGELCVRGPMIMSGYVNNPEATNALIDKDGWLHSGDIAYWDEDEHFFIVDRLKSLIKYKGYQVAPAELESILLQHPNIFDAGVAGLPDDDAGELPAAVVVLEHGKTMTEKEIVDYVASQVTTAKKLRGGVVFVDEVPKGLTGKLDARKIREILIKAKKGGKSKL
Chain of Nuclear receptor subfamily 1 group I member 3 (Homo sapiens) (Q14994 whole entry, looked up): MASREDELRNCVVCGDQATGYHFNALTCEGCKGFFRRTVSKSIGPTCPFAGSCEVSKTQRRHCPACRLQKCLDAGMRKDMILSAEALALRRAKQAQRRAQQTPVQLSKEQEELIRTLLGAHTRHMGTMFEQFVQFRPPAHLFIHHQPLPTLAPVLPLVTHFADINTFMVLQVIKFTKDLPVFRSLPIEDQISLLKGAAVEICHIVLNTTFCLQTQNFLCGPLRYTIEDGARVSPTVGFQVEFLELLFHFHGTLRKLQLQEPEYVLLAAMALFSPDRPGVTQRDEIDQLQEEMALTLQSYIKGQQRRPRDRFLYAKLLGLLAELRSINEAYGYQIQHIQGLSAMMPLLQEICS

With `COP(=S)(OC)Oc1ccc(S(=O)(=O)N(C)C)cc1`, the Potency entry in assay [1], in assay [2], in assay [3], in assay [4], in assay [5] and in assay [6] was “inactive” in each case. Further, the Potency entry in assay [7], in [8], in assay [9], in assay [10], in assay [11] and in assay [12] was “inactive” each time. Besides, the Potency result in assay [13] was “inactive”.
As for `Cc1ccc(N=CN(C)C=Nc2ccc(C)cc2C)c(C)c1`, the Potency in assay [1] is 43.8 µM (active) and 43.6 µM (active) and inactive. In addition, the Potency entry in [2], in [3], in [4], in assay [5], in assay [6] and in [7] was “inactive” each time. Further, the Potency result in assay [8], in assay [9], in assay [10] and in [13] was “inactive” each time.
For `OC(c1ccc(Cl)cc1)(c1cncnc1)c1ccccc1Cl` (stereo not given), the Potency entry in assay [1], in [2], in assay [4], in assay [6], in assay [9] and in assay [12] was “inactive” each time. Moreover, the Potency in assay [3] was 27.8 µM (active) and inactive; in assay [5] it was 27.8 µM (active) and 43.3 µM (active); in assay [7] it was 55.4 µM (active); in assay [8], 62.2 µM (active) and inactive; in assay [11] it was 24.8 µM (active) and inactive.
In the case of `CC(C)(c1ccccc1)c1ccc(O)cc1`, the Potency in assay [1] was 43.3 µM (active) and 54.9 µM (active); in assay [3] it was 61.1 µM (active); in assay [9] it was 27.1 µM (active) and 13.7 µM (active); in assay [13] it was 60.6 µM (active) and 54.5 µM (active). Moreover, the Potency result in assay [2], in [4], in assay [6], in [7], in assay [8] and in [10] was “inactive” in each case.
As to `O=C1C(Cl)=C(Cl)C(=O)c2ccccc21`, the Potency in assay [1] was 12.3 µM (active) and 17.4 µM (active); in assay [2] it was 21.8 µM (active) and 24.3 µM (active); in assay [3] it was 21.8 µM (active) and 19.3 µM (active); in assay [5], 61.3 µM (active) and 54.5 µM (active); in assay [14], 5.66 µM (active) and 5.64 µM (active); in assay [11], 34.5 µM (active) and 19.3 µM (active). Besides, the Potency result in [6], in [7], in assay [10] and in assay [12] was “inactive” throughout.
As to `ClC(Cl)(Cl)Br`, the Potency entry in assay [1], in assay [2], in assay [3], in [4], in [5] and in assay [6] was “inactive” throughout. For the same compound, the Potency entry in assay [7], in [8], in assay [9], in assay [10] and in assay [13] was “inactive” in each case.
As to `Clc1ccc(C(Cl)(Cl)Cl)cc1`, the Potency entry in assay [1], in assay [2], in assay [3], in assay [4], in assay [5] and in assay [6] was “inactive” each time. Besides, the Potency entry in [7], in [10], in assay [11], in [12] and in assay [13] was “inactive” in each case.
As for `CC(C)COC(=O)c1ccccc1C(=O)OCC(C)C`, the Potency entry in assay [1], in [2], in assay [3], in assay [4], in [5] and in assay [14] was “inactive” each time. For the same compound, the Potency result in assay [6], in [7], in [10] and in [13] was “inactive” each time.
Turning to `ClC(Cl)=C(Cl)C(Cl)=C(Cl)Cl`, the Potency result in assay [1], in assay [2], in [3], in assay [4], in assay [5] and in [14] was “inactive” throughout. Moreover, the Potency result in assay [6], in assay [7], in assay [10] and in [13] was “inactive” throughout.
As to `O=NN(c1ccccc1)c1ccccc1`, the Potency entry in assay [1], in assay [2], in assay [3], in assay [4], in [5] and in assay [6] was “inactive” each time. Also, the Potency entry in assay [7], in [10] and in [13] was “inactive” each time.
For `Cc1cccc(N=Nc2ccc(N(C)C)cc2)c1`, the Potency entry in assay [1], in assay [2], in assay [3], in assay [8] and in assay [11] was “inactive” each time. For the same compound, the Potency in assay [4] is 69.8 nM (active) and 34.4 µM (active); in [5], 27.3 µM (active); in assay [14], 456 nM (active) and 894 nM (active); in assay [6], 78.3 µM (active); in [9], 2.78 µM (active) and 3.06 µM (active); in assay [12], 1.56 µM (active) and 2.73 µM (active).
With `CN(C)c1ccccc1`, the Potency result in assay [1], in [2], in assay [3], in assay [4], in assay [5] and in [6] was “inactive” throughout. Further, the Potency result in assay [7], in assay [10], in [11], in assay [12] and in [13] was “inactive” each time.
For `C=C(C)C#N`, the Potency result in assay [1], in assay [2], in assay [3], in assay [4], in assay [5] and in [6] was “inactive” throughout. Besides, the Potency result in assay [7], in assay [8], in [9], in assay [10] and in assay [13] was “inactive” each time.
Take `CCCCCCCCCc1ccc(O)cc1`: the results for the Potency in [1], in assay [4] and in assay [5] were 55.5 µM (active), 19.5 µM (active) and 61.8 µM (active), respectively. Moreover, the Potency result in assay [2], in assay [3], in [6], in assay [7], in assay [8] and in assay [13] was “inactive” throughout.
Consider `COc1ccc(C=O)cc1OC`, for which the Potency entry in [1], in assay [2], in assay [3], in [4], in assay [5] and in [6] was “inactive” in each case. Also, the Potency entry in assay [7], in [8], in assay [9], in assay [10], in assay [11] and in assay [12] was “inactive” each time.
Consider `O=C1CCCO1`, for which the Potency entry in [1], in assay [2], in [3], in assay [4], in [5] and in assay [6] was “inactive” each time. In addition, the Potency result in assay [7], in assay [8], in [9], in assay [10], in assay [11] and in assay [12] was “inactive” in each case. For the same compound, the Potency result in assay [13] was “inactive”.
Take `ClCC(Cl)CCl`: the Potency entry in [1], in assay [2], in assay [3], in [4], in assay [5] and in [6] was “inactive” in each case. Further, the Potency result in assay [7], in assay [8], in assay [9], in [10], in assay [11] and in assay [12] was “inactive” each time. For the same compound, the Potency entry in [13] was “inactive”.
Regarding `Cn1c(-c2ccccc2)cc(-c2ccccc2)[n+]1C`, the Potency result in assay [1], in assay [2], in assay [3], in assay [4], in assay [5] and in assay [6] was “inactive” in each case. Besides, the Potency entry in assay [7], in [8], in [9], in assay [10], in [12] and in assay [13] was “inactive” throughout. In addition, the Potency in assay [11] is 8.62 µM (active) and 27.3 µM (active).
For the compound `CCC[CH2][Sn]([Cl])([Cl])[CH2]CCC`, the Potency in assay [1] is 1.76 µM (active) and 3.09 µM (active); in assay [2] it was 13.9 µM (active) and 27.3 µM (active); in assay [3], 310 nM (active) and 344 nM (active); in [5], 981 nM (active) and 1.09 µM (active); in [6], 0.874 µM (active); in assay [7], 874 nM (active) and 864 nM (active). Further, the Potency in [8] is 552 nM (active) and 686 nM (active); in [10], 492 nM (active) and 486 nM (active); in [11], 196 nM (active) and 96.9 nM (active). Also, the Potency entry in assay [9] and in assay [12] was “inactive” in each case.
